Measured values from PubChem BioAssay (Tox21).
Records with an inconclusive call do not appear. Calls of active or inactive are those of the source. Unless noted, calls come from the whole dose curve; as a rule, active = well fitted curve in the direction sought with a large enough effect in the repeat runs; inconclusive = weak or mixed curves; inactive = no such curve, though single readings can be large; an effect the other way counts as inactive or inconclusive.

Tests used:
[1] = qHTS assay for small molecule agonists of the p53 signaling pathway (AID 651631; calls by dose curve; note: nearly all actives have a fitted effect of over 15% in size)
Summary of the method: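 We treat p53RE-bla HCT-116 cells with compounds for 16 h at 37 °C, add LiveBLAzer B/G FRET substrate for 2 h at room temperature, and measure fluorescence intensity.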

[2] = qHTS assay for small molecules that induce genotoxicity in human embryonic kidney cells expressing luciferase-tagged ATAD5 (AID 651632); note: nearly all actives have a fitted effect of over 15% in size; note: potency is the fitted concentration of half-maximal effect
Summary of the method: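 Cells were seeded at 2,000 per well, dosed with compound, and incubated 16 hr at 37C in 5% CO2. Luciferase activity was then quantified after a 30 min room-temperature incubation with Amplite.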

[3] = qHTS assay for small molecule agonists of the p53 signaling pathway - cell viability (AID 651633; calls by dose curve;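 note: p53RE-bla HCT reporter cells with a stable beta-lactamase p53 reporter; series mostly up to about 83 µM; nearly all actives have a fitted effect of over 30% in size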)
Summary of the method: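 p53RE-bla cells, seeded at 4,000 per well and rested 5 h at 37 C/5% CO2, received compounds in DMSO for 16 h at 37 C. CellTiter-Glo was then added, and luminescence was read after 30 min at room temperature to gauge cytotoxicity.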

[4] = qHTS assay for small molecule disruptors of the mitochondrial membrane potential - cell viability (AID 720634; calls by dose curve;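 note: human HepG2 liver cancer cells; series mostly up to about 83 µM; nearly all actives have a fitted effect of over 20% in size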)
Summary of the method: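 Cytotoxicity was measured by ATP quantitation in HepG2 wells that had first been treated with compound for 1 hr and stained with m-MPI dye; CellTiter-Glo incubation was 30 min at room temperature.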

[5] = qHTS assay for small molecule disruptors of the mitochondrial membrane potential (AID 720635); note: potency is the fitted concentration of half-maximal effect
Summary of the method: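 HepG2 cells (2,000/well) attached overnight at 37C, then took compound for 1 hr at 37C, 5% CO2. Mito-MPS dye was added for 30 min; fluorescence was read at 490/535 nm (monomers) and 540/590 nm (aggregates).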

[6] = qHTS assay to test for compound auto fluorescence at 590 nm (red) in HepG2 cells (AID 720674)
Summary of the method: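 Compound auto-fluorescence is scored relative to Rose Bengal sodium, measured at 540/590 nm in live HepG2 cultures after 1 hr compound contact (37 C, 5% CO2).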

[7] = qHTS assay to test for compound auto fluorescence at 535 nm (green) in HepG2 cells (AID 720675)
[8] = qHTS assay to test for compound auto fluorescence at 460 nm (blue) in HEK293 cells (AID 720678)
Summary of the method: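 Blue-channel (Ex/Em 405/460 nm) intensity measured in HEK293 cultures after overnight compound exposure at 37C; signal expressed relative to triamterene. Cells plated 2,000 per well in 10% dialyzed FBS medium and allowed 4-5 hr to attach.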

[9] = qHTS assay to test for compound auto fluorescence at 590 nm (red) in HEK293 cells (AID 720679)
Summary of the method: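 Red-channel autofluorescence (Ex/Em 540/590 nm; Rose Bengal sodium reference) was measured after overnight 37C, 5% CO2 exposure of attached HEK293 cells, 2,000 per well in medium with 10% dialyzed FBS.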

[10] = qHTS assay to test for compound auto fluorescence at 535 nm (green) in HEK293 cells (AID 720680)
[11] = qHTS assay to test for compound auto fluorescence at 460 nm (blue) in HEK293 cell free culture (AID 720681)
Summary of the method: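 Test compounds were pinned into cell-free culture medium (DMEM with 10% FBS) and fluorescence was read directly at Ex/Em 405/460 nm. Signals were expressed as fluorescence equivalents of triamterene, with DMSO vehicle as control.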

[12] = qHTS assay to test for compound auto fluorescence at 535 nm (green) in HEK293 cell free culture (AID 720682)
Summary of the method: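 Green-channel intensity (Ex/Em 485/535 nm) was recorded from compound-treated wells containing only DMEM with 10% FBS. Fluorescein provided the equivalency standard.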

[13] = qHTS assay to test for compound auto fluorescence at 590 nm (red) in HEK293 cell free culture (AID 720683)
Summary of the method: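 Tox21 10K library compounds were pinned into cell-free DMEM with 10% FBS and fluorescence was read at excitation 540 nm. Activity is expressed as Rose Bengal sodium equivalency.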

[14] = qHTS assay to test for compound auto fluorescence at 590 nm (red) in HepG2 cell free culture (AID 720684)
Summary of the method: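 Ex 540 / Em 590 nm read of compound in cell-free MEM (10% FBS). Rose Bengal sodium reference.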

[15] = qHTS assay to test for compound auto fluorescence at 460 nm (blue) in HepG2 cell free culture (AID 720685)
Summary of the method: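 Cell-free plates of MEM plus 10% FBS received 23 nL compound or DMSO vehicle; blue-channel (405/460 nm) intensity scored against triamterene as reference fluorophore.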

[16] = qHTS assay to test for compound auto fluorescence at 535 nm (green) in HepG2 cell free culture (AID 720686)
[17] = qHTS assay to test for compound auto fluorescence at 460 nm (blue) in HepG2 cells (AID 720687)
Summary of the method: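 Cells (2,000/well in MEM with 10% FBS) attached overnight at 37 C, then were exposed to compound or DMSO for 1 hr at 37 C, 5% CO2. Fluorescence read at Ex/Em 405/460 nm, expressed as triamterene-equivalent signal.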

[18] = molecular target: Glucocorticoid receptor (Homo sapiens) (UniProt P04150); assay: qHTS assay to identify small molecule agonists of the glucocorticoid receptor (GR) signaling pathway (AID 720691; active = well fitted activation curve with a large enough effect in the signal ratio in the repeat runs, not every such curve was filed as active; the % refers to the signal ratio)
Sequence of Glucocorticoid receptor (Homo sapiens) (P04150 whole entry, looked up): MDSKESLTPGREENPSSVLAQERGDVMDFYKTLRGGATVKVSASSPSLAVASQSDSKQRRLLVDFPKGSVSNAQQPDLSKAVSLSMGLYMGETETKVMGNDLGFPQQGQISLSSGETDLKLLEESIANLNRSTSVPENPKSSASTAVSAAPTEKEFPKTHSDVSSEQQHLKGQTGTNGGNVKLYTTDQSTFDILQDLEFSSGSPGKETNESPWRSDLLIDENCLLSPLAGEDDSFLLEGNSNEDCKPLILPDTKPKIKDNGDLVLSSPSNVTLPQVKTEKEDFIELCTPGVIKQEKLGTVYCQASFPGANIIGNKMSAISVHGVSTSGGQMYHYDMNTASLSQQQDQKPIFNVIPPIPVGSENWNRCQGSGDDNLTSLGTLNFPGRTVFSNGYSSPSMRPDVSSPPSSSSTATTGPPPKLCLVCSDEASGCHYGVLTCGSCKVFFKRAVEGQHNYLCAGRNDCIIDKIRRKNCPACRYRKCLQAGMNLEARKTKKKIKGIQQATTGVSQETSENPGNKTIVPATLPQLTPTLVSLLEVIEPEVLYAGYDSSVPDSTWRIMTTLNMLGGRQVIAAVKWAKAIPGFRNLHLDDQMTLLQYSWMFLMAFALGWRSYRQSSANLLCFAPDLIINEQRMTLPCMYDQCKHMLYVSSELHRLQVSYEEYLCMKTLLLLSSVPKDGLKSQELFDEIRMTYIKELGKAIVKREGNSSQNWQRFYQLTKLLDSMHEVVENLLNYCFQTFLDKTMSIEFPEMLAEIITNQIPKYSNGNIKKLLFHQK
Summary of the method: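 Steps: seed GR-bla HeLa cells, incubate 4 h at 37 C/5% CO2; pin-transfer DMSO-dissolved compounds; incubate 18 h at 37 C; add LiveBLAzer B/G FRET substrate; after 2 h at room temperature, measure fluorescence.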

[19] = molecular target: Glucocorticoid receptor (Homo sapiens) (UniProt P04150); assay: qHTS assay to identify small molecule antagonists of the glucocorticoid receptor (GR) signaling pathway (AID 720692; active = well fitted inhibition curve with a large enough effect in the signal ratio in the repeat runs, not every such curve was filed as active; the % refers to the signal ratio)
Summary of the method: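 Antagonism was scored as loss of dexamethasone-driven (5 nM final) reporter signal in HeLa cells bearing a glucocorticoid response element–beta-lactamase construct, after 18 h compound exposure at 37 C and 2 h FRET substrate loading.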

[20] = qHTS assay for small molecules that induce genotoxicity in human embryonic kidney cells expressing luciferase-tagged ATAD5 - cell viability (AID 651634; calls by dose curve; note: nearly all actives have a fitted effect of over 25% in size)
Summary of the method: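 Cells (HEK293T, luciferase-tagged ATAD5) are seeded at 2,000 per well, dosed with compound or DMSO vehicle, and incubated 15.5 hr at 37C and 5% CO2. CellTiter-Fluor is added for 30 min before fluorescence is measured.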

Measured: Potency

O=C(O)c1ccccc1S
not listed: [20]
inactive: all other assays above

C=CCSCC1Nc2cc(Cl)c(S(N)(=O)=O)cc2S(=O)(=O)N1 (stereo unspecified)
not listed: [20]
inactive: all other assays above

CCCCc1ccc2cccc(S(=O)(=O)O)c2c1
not listed: [5] | [10] | [17] | [19]
inactive: all other assays above

COC(=O)CCCC(=O)O
not listed: [5] | [19]
inactive: all other assays above

COC(=O)CCCCCCCCC(=O)OC
not listed: [5] | [10] | [18] | [19]
inactive: all other assays above

NC(=O)Nc1nc2ccccc2[nH]1
not listed: [5] | [18] | [19] | [20]
inactive: all other assays above

Oc1ccc2c(c1)OC[C@@H](N1CCC(O)(c3ccc(F)cc3)CC1)[C@H]2O
active: [2] 7.5 µM | [5] 33.5 µM
not listed: [4] | [17]
inactive: all other assays above

CCCCN(CCO)CCO
not listed: [5] | [17]
inactive: all other assays above

CCN1CCCC1CNC(=O)c1cc(S(N)(=O)=O)ccc1OC (stereo unspecified)
not listed: [5] | [6] | [19]
inactive: all other assays above

CN1[C@@H]2CC[C@H]1CC(NC(=O)n1c(=O)[nH]c3ccccc31)C2 (stereo partly specified)
not listed: [5]
inactive: all other assays above

CCCCCCCCCCC1CO1 (stereo unspecified)
not listed: [5] | [18] | [19]
inactive: all other assays above

CC(C)=CCC/C(C)=C/C(=O)O
not listed: [6] | [20]
inactive: all other assays above

CCCCCCC(=O)OCC
not listed: [5] | [18] | [19]
inactive: all other assays above

CCCC(C)CO (stereo unspecified)
not listed: [5] | [20]
inactive: all other assays above
